13 compounds from PubChem BioAssay (EPA / NIEHS) can be followed below.

Inconclusive results are not listed. Calls of active or inactive are those of the source. Rule for the calls, unless noted: active = hit-call score of the fitted dose curve at least 0.9, where 1 is the maximum; inactive = score below 0.9.

Read-out in assay [1]: succinate dehydrogenase complex iron sulfur subunit B (SDHB), SDHB (gene 6390)
As to the kind of experiment: LTEA_HepaRG_SDHB: Life Technologies and Expression Analysis (LTEA) Assay for succinate dehydrogenase complex iron sulfur subunit B (SDHB) using HepaRG (AID 2283528). The settings on record: mRNA level, 48 h; actives raise or lower the signal. A digest of the protocol: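 Readout is SDHB transcript level by qRT-PCR, normalised to three housekeeping genes and fitted bidirectionally against 0.5% DMSO vehicle. Human HepaRG cells were treated for 48 h at up to 100 uM.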

Read-out in assay [2]: Signal transducer and activator of transcription 3 (Homo sapiens) (UniProt P40763)
As to the kind of experiment: LTEA_HepaRG_STAT3: Life Technologies and Expression Analysis (LTEA) Assay for Signal transducer and activator of transcription (STAT3) using HepaRG (AID 2283529). The settings on record: mRNA level, 48 h; actives raise or lower the signal. The gist of the method:
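HepaRG, 48 h exposure, 8-pt half-log series (top 100 uM), 0.5% DMSO vehicle, duplicates. Readout: STAT3 transcript by Fluidigm qRT-PCR, housekeeping-normalized; bidirectional fit vs DMSO baseline.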

Read-out in assay [3]: solute carrier (SLCO1B1), SLCO1B1 (gene 10599)
As to the kind of experiment: LTEA_HepaRG_SLCO1B1: Life Technologies and Expression Analysis (LTEA) Assay for solute carrier (SLCO1B1) using HepaRG (AID 2283530). The settings on record: mRNA level, 48 h; actives raise or lower the signal. The gist of the method:
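SLCO1B1 transcript levels were quantified by TaqMan qRT-PCR using three housekeeping genes for normalization. This followed 48 h chemical exposure (100 uM top, half-log, 8 points, 0.5% DMSO) of HepaRG liver cells, with gain or loss fitted relative to DMSO.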

Read-out in assay [4]: sulfotransferase 2A1 (SULT2A1), SULT2A1 (gene 6822)
As to the kind of experiment: LTEA_HepaRG_SULT2A1: Life Technologies and Expression Analysis (LTEA) Assay for sulfotransferase 2A1 (SULT2A1) using HepaRG (AID 2283531). The settings on record: mRNA level, 48 h; actives raise or lower the signal. A digest of the protocol:
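Expression change of SULT2A1, by qRT-PCR with three housekeeping-gene normalization, was scored bidirectionally versus DMSO. Cells: differentiated HepaRG, dosed in duplicate for 48 h across 8 points, highest 100 µM, half-log dilution, 0.5% DMSO.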

Read-out in assay [5]: Transforming Growth Factor (TGFA), TGFA (gene 7039)
As to the kind of experiment: LTEA_HepaRG_TGFA: Life Technologies and Expression Analysis (LTEA) Assay for Transforming Growth Factor (TGFA) using HepaRG (AID 2283532). The settings on record: mRNA level, 48 h; actives raise or lower the signal. A digest of the protocol: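 qRT-PCR read-out of TGFA transcript, normalized to three housekeeping genes, fitted bidirectionally against 0.5% DMSO baseline. Human HepaRG cultures received chemicals for 48 h at eight half-log concentrations, top 100 uM.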

Read-out in assay [6]: Transforming Growth Factor (TGFB1), TGFB1 (gene 7040)
Nature of the assay: LTEA_HepaRG_TGFB1: Life Technologies and Expression Analysis (LTEA) Assay for Transforming Growth Factor (TGFB1) Transporter using HepaRG (AID 2283533). The settings on record: mRNA level, 48 h; actives raise or lower the signal. The gist of the method:
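TGFB1 transcript measured by qRT-PCR with normalisation to three housekeeping genes (ACTB, GAPDH, POLR2A); human HepaRG line treated in duplicate for 48 hr with an 8-point series topping at 100 uM, 0.5% DMSO vehicle, bidirectionally fitted.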

Read-out in the next assay: TIMP1, TIMP1 (gene 7076)
Nature of the assay: LTEA_HepaRG_TIMP1: Life Technologies and Expression Analysis (LTEA) Assay for TIMP1 using HepaRG (AID 2283534). The settings on record: mRNA level, 48 h; actives raise or lower the signal. The gist of the method: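 Bidirectional change in TIMP1 transcript versus 0.5% DMSO, measured by TaqMan qRT-PCR with three housekeeping genes for normalization. HepaRG human liver cells dosed 48 h in duplicate, top concentration 100 uM with half-log dilutions.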

Read-out in assay [7]: Cellular tumor antigen p53 (Homo sapiens) (UniProt P04637)
As to the kind of experiment: LTEA_HepaRG_TP53: Life Technologies and Expression Analysis (LTEA) Assay for Tumor Protein P53 (TP53) using HepaRG (AID 2283537). The settings on record: mRNA level, 48 h; actives raise or lower the signal. A digest of the protocol:
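Read-out is TP53 transcript level by microfluidic qRT-PCR, normalised to three housekeeping genes and fitted bidirectionally against DMSO. Human HepaRG cells received compounds for 48 h, highest concentration 100 uM.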

Read-out in assay [8]: UDP glucuronosyltransferase (UGT1A6), UGT1A6 (gene 54578)
As to the kind of experiment: LTEA_HepaRG_UGT1A6: Life Technologies and Expression Analysis (LTEA) Assay for UDP glucuronosyltransferase (UGT1A6) using HepaRG (AID 2283539). The settings on record: mRNA level, 48 h; actives raise or lower the signal. A digest of the protocol: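 Expression was quantified by TaqMan qRT-PCR on Fluidigm arrays with ACTB/GAPDH/POLR2A normalization and bidirectional fitting against 0.5% DMSO. HepaRG cells (~100,000/well) were treated in duplicate for 48 h at eight half-log concentrations up to 100 uM in serum-free induction medium.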

Read-out in assay [9]: X-box binding protein 1 (XBP1), XBP1 (gene 7494)
As to the kind of experiment: LTEA_HepaRG_XBP1: Life Technologies and Expression Analysis (LTEA) Assay for X-box binding protein 1 (XBP1) using HepaRG (AID 2283540). The settings on record: mRNA level, 48 h; actives raise or lower the signal. The gist of the method: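 XBP1 transcript by qRT-PCR (housekeeping-normalized: ACTB, GAPDH, POLR2A) after 48 h chemical treatment of HepaRG cells, 8-point half-log series topping at 100 uM, vehicle 0.5% DMSO. Gain and loss of signal fitted relative to DMSO.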

Assay [10] is described as follows: LTEA_HepaRG_LDH_cytotoxicity: Cytotoxicity Assessment in the Life Technologies and Expression Analysis (LTEA) Assay (AID 2283563; active = hit-call score of the fitted dose curve at least 0.9, where 1 is the maximum;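 for AC50: LDH activity released into spent culture medium as a marker of cell death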). The gist of the method:
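LDH release into culture medium read after 48 h chemical treatment of HepaRG cells. Duplicate wells, eight-point half-log series topping at 100 uM, 0.5% DMSO vehicle and baseline.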

The nature of assay [11]: ATG_XTT_Cytotoxicity: Cytotoxicity Assessment in the Attagene TRANS-FACTORIAL HepG2 Assay (AID 2283584; active = hit-call score of the fitted dose curve at least 0.9, where 1 is the maximum;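 for AC50: cells exposed to compound for 24 h before reading; active means loss of viability signal versus DMSO baseline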). The gist of the method:
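Viability endpoint from XTT after 24 h chemical exposure of reporter-transfected human HepG2 liver cells; signal loss fitted relative to DMSO negative control.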

Assay [12] addresses Cellular tumor antigen p53 (Homo sapiens) (UniProt P04637). As to the kind of experiment: TOX21_p53_BLA_p3_ratio: Tox21 HCT-116 p53 Agonism Beta-lactamase Assay, Ratio, Phase 3 (AID 2283596; active = hit-call score of the fitted dose curve at least 0.9, where 1 is the maximum). A digest of the protocol:
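Cells were seeded at 4000/well, rested 5 h at 37C, then dosed with DMSO compound solutions (217-fold dilution) for 16 h. CCF4-AM substrate was loaded for 2 h at room temperature, and the 460/530 nm emission ratio was fitted for gain of signal versus DMSO.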

Assay [13] in a line: TOX21_p53_BLA_p4_viability: Viability Assessment in the Tox21 HCT-116 p53 Agonism Beta-lactamase Assay, Phase 4 (AID 2283597; active = hit-call score of the fitted dose curve at least 0.9, where 1 is the maximum;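 note: hits lower the luminescence signal meaning cytotoxicity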). The gist of the method:
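Cytotoxicity as reduced cellular ATP (CellTiter-Glo luminescence, 30 min room temperature), measured in the same wells following the CCF4 FRET p53 reading. Human HCT-116 cells received compounds in DMSO (217-fold dilution) for 16 h.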

For assay [14], the target named is Cellular tumor antigen p53 (Homo sapiens) (UniProt P04637). As to the kind of experiment: TOX21_p53_BLA_p5_ratio: Tox21 HCT-116 p53 Agonism Beta-lactamase Assay, Ratio, Phase 5 (AID 2283599; active = hit-call score of the fitted dose curve at least 0.9, where 1 is the maximum). The gist of the method: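 HCT-116 p53-bla cells (4000/well) plated 5 h, dosed with compound (217-fold DMSO dilution) for 16 h at 37 C; CCF4-AM substrate 2 h at room temperature. Activity is the 460/530 nm emission ratio (405 nm excitation), fitted in gain-of-signal direction versus DMSO.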
Sequence of Cellular tumor antigen p53 (Homo sapiens) (P04637 whole entry, looked up): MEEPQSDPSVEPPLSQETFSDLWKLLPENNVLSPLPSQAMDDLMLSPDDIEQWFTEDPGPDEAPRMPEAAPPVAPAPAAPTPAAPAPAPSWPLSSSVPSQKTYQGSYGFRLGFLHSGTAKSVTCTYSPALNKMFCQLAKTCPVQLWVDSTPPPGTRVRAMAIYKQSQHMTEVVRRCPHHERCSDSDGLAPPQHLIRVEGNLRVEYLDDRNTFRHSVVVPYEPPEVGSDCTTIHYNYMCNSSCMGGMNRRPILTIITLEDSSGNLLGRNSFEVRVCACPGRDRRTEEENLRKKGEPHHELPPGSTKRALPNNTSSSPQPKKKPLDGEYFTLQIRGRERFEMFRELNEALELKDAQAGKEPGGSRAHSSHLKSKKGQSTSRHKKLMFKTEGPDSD

Assay [15] can be described thus: TOX21_p53_BLA_p5_viability: Viability Assessment in the Tox21 HCT-116 p53 Agonism Beta-lactamase Assay, Phase 5 (AID 2283600; active = hit-call score of the fitted dose curve at least 0.9, where 1 is the maximum). A digest of the protocol:
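Viability came from CellTiter-Glo ATP luminescence, read after 30 min at room temperature. Before this, HCT-116 p53-bla cells (4000/well) had 16 hours of compound exposure at 37C, with DMSO stocks diluted 217-fold on transfer.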

Read-out in assay [16]: Nuclear factor erythroid 2-related factor 2 (Homo sapiens) (UniProt Q16236)
Nature of the assay: LTEA_HepaRG_NFE2L2: Life Technologies and Expression Analysis (LTEA) Assay for Nuclear factor erythroid 2-related factor 2 (NFE2L2) Transcription Factor using HepaRG (AID 2283527).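 Note: TaqMan qRT-PCR transcript level normalised to ACTB GAPDH and POLR2A housekeeping genes.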 The settings on record: mRNA level, 48 h; actives raise or lower the signal. A digest of the protocol:
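HepaRG, 48 h dosing, 8-pt half-log series from 100 uM in 0.5% DMSO, duplicates. Read-out: NFE2L2 mRNA by qRT-PCR (ACTB/GAPDH/POLR2A normalization). Bidirectional curve fit vs DMSO baseline.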

Assay [17] can be described thus: TOX21_p53_BLA_p2_viability: Viability Assessment in the Tox21 HCT-116 p53 Agonism Beta-lactamase Assay, Phase 2 (AID 2283591; active = hit-call score of the fitted dose curve at least 0.9, where 1 is the maximum;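 note: compound exposure lasted 16 h at 37 °C; actives lower the ATP signal meaning cytotoxicity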). A digest of the protocol: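 HCT116 p53-bla cells, 4000/well, dosed after 5 h plating (217-fold dilution of DMSO stocks) and incubated 16 h at 37C. Viability taken as cellular ATP by CellTiter-Glo luminescence after 30 min RT; signal loss marks cytotoxicity.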

Sequence of Signal transducer and activator of transcription 3 (Homo sapiens) (P40763 whole entry, looked up): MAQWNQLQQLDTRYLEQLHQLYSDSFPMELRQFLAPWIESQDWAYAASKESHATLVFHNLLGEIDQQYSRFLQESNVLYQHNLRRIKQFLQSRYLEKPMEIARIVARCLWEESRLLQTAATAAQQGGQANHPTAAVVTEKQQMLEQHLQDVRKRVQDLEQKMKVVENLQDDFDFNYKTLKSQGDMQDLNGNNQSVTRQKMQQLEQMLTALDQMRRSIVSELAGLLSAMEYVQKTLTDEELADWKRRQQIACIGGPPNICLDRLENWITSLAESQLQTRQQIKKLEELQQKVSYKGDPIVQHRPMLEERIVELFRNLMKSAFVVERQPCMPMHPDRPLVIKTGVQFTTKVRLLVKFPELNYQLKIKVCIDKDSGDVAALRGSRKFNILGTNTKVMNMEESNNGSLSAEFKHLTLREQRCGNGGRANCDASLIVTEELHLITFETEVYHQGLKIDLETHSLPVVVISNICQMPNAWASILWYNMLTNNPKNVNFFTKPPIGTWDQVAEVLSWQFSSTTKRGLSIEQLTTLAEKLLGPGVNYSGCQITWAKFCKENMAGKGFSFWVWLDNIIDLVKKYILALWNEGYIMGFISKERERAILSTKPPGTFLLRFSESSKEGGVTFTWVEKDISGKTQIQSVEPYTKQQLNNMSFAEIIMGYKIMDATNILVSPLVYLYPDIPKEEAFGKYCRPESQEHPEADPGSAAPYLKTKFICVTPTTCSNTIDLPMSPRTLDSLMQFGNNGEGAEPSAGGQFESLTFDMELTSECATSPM
Sequence of Nuclear factor erythroid 2-related factor 2 (Homo sapiens) (Q16236 whole entry, looked up): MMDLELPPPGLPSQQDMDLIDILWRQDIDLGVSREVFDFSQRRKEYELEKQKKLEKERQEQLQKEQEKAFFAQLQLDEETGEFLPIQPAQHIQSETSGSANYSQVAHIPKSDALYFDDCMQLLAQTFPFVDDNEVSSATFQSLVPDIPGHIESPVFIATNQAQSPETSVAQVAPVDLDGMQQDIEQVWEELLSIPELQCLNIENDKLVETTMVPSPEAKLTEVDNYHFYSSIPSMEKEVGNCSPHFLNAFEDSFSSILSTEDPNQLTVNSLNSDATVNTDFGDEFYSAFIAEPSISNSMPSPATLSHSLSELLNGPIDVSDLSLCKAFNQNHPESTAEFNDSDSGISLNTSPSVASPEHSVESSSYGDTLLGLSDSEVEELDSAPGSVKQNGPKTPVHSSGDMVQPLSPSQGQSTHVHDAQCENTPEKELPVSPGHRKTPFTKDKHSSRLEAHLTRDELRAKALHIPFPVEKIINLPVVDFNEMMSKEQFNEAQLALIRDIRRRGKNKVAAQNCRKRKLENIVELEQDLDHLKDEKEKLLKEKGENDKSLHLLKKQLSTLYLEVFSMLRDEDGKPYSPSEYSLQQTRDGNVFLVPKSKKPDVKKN

In general, AC50 refers to the concentration giving half of the maximal activity seen. For `O=C(CCCN1CCC(O)(c2ccc(Cl)cc2)CC1)c1ccc(F)cc1`, the outcome was “inactive” in assay [1]; “inactive” in assay [2]; “inactive” in the assay with TIMP1, TIMP1 (gene 7076); “inactive” in assay [9]; “inactive” in assay [11]; “inactive” in assay [12]. Besides, the compound was called inactive in assay [13], in assay [14] and in [15]. Besides, the concentration at half-maximal activity (AC50) was 82.6 µM (active) in assay [3]; 95.2 µM (active) in assay [4]; 79.2 µM (active) in assay [5]; 73.6 µM (active) in [6]; 79.1 µM (active) in assay [7]; 76.1 µM (active) in assay [8]. For the same compound, the AC50 in assay [10] was 73.6 µM (active).
As for `CCCCN(C)C`, the call in assay [11] was inactive.
On to `CCC(C)c1ccccc1O` (stereo unspecified), for which the result in assay [16], in assay [1], in [2], in assay [3], in assay [4] and in [5] was inactive. Moreover, the outcome in assay [6] is “inactive”; with TIMP1, TIMP1 (gene 7076), “inactive”; in [8] it was “inactive”; in assay [9] it was “inactive”; in assay [10] it was “inactive”; in assay [11] it was “inactive”.
For `CN(Cc1cnc2nc(N)nc(N)c2n1)c1ccc(C(=O)N[C@@H](CCC(=O)O)C(=O)O)cc1`, the call in [16], in assay [1], in [2], in [3], in assay [5] and in assay [6] was inactive. The outcome is “inactive” with TIMP1, TIMP1 (gene 7076); “inactive” in [8]; “inactive” in assay [10]; “inactive” in assay [11]. In addition, the results for the AC50 in assay [4] and in assay [9] were 0.266 µM (active) and 0.0944 µM (active), respectively.
Take `NNC(=O)CCCCC(=O)NN`: the compound was classed as inactive in assay [11].
Same read-out and setting: then `O=C1C=CC(=O)N1c1cccc(N2C(=O)C=CC2=O)c1`, with “inactive”.
In the case of `CCCCC=O`, the compound was classed as inactive in assay [16], in assay [1], in [2], in [3], in [4] and in assay [5]. The outcome in assay [6] was “inactive”; in the assay with TIMP1, TIMP1 (gene 7076) it was “inactive”; in assay [8], “inactive”; in assay [9], “inactive”; in assay [10] it was “inactive”; in assay [11], “inactive”.
For `CCCCCCCCCCCCOS(=O)(=O)O`, the outcome in [16] is “inactive”; in [1], “inactive”; in assay [2] it was “inactive”; in assay [5], “inactive”; with TIMP1, TIMP1 (gene 7076), “inactive”; in assay [9], “inactive”. In addition, in [10], the outcome was inactive. Also, the figures for the AC50 in assay [4], in assay [6] and in assay [8] were 80.2 µM (active), 80.9 µM (active) and 81 µM (active), respectively.
As to `O=C(NCc1ncc(C(F)(F)F)cc1Cl)c1c(Cl)cccc1Cl`, in [11], the compound was called inactive.
Turning to `CC(C)(c1ccc(Oc2ccc(N)cc2)cc1)c1ccc(Oc2ccc(N)cc2)cc1`, the AC50 in assay [11] was 48.6 µM (active).
For the compound `CC[N+](CC)(CC)Cc1ccccc1`, in assay [11], the call was inactive.
Same read-out and setting: as for `O=S(=O)(O)c1ccccc1`, the entry is “inactive”.
On to `O=C(c1ccccc1)c1ccccc1`, for which the compound was classed as inactive in assay [1], in assay [2], in assay [3], in assay [4], in assay [5] and in [6]. The outcome was “inactive” with TIMP1, TIMP1 (gene 7076); “inactive” in assay [7]; “inactive” in assay [8]; “inactive” in assay [9]; “inactive” in [10]; “inactive” in assay [11]. For the same compound, the result in assay [17], in assay [12], in assay [13], in assay [14] and in assay [15] was inactive.
